In the supplement of paper PMC10077471:
Whole data set: some 1,900 compounds, median “excess over highest single agent (ExcessHSA) synergy score, 6x6 matrix” near -83, cut for the lowest 2% near -370. The list comes from a sample in which the lowest values are over-represented; it also holds similar structures and randomly drawn compounds.

test system: NCI-H446; assay: excess over highest single agent (ExcessHSA) synergy score, 6x6 matrix; higher = less synergy (more negative = stronger synergy); settings: 72 h; CellTiter-Glo viability

Row | Structure (SMILES) | excess over highest single agent
1 | COc1cccc2nc(-c3cccs3)nc(NN3C(=O)C=C(C)C3=O)c12 + Cc1sc2c(c1C)C(c1ccc(Cl)cc1)=N[C@@H](CC(=O)OC(C)(C)C)c1nnc(C)n1-2 [NCGC00250412-19] | -408
2 | OC1CCC(Nc2ncc3nc(Nc4c(F)cc(F)cc4F)n([C@@H]4CCOC4)c3n2)CC1 (some centres not stated) + Cc1sc2c(c1C)C(c1ccc(Cl)cc1)=N[C@@H](CC(=O)OC(C)(C)C)c1nnc(C)n1-2 [NCGC00250412-19] | 17.3
3 | CC(=O)N(C)C1(c2ccccc2)CCN(CCC[C@]2(c3ccc(Cl)c(Cl)c3)CCCN(C(=O)c3ccccc3)C2)CC1 + Cc1sc2c(c1C)C(c1ccc(Cl)cc1)=N[C@@H](CC(=O)OC(C)(C)C)c1nnc(C)n1-2 [NCGC00250412-19] | -142
4 | Oc1ccc(-c2ccc(-c3cc(Nc4cccc(CNC5CC5)c4)n[nH]3)cc2)c(O)c1 + Cc1sc2c(c1C)C(c1ccc(Cl)cc1)=N[C@@H](CC(=O)OC(C)(C)C)c1nnc(C)n1-2 [NCGC00250412-19] | 79.8
5 | C/C=C(/C)C(=O)O[C@H]1C(C)=C[C@]23C(=O)[C@@H](C=C(CO)[C@@H](O)[C@]12O)[C@H]1[C@@H](C[C@H]3C)C1(C)C + Cc1sc2c(c1C)C(c1ccc(Cl)cc1)=N[C@@H](CC(=O)OC(C)(C)C)c1nnc(C)n1-2 [NCGC00250412-19] | 104
6 | CN[C@H]1CCc2cc(OC)c(OC)c(OC)c2-c2ccc(OC)c(=O)cc21 + Cc1sc2c(c1C)C(c1ccc(Cl)cc1)=N[C@@H](CC(=O)OC(C)(C)C)c1nnc(C)n1-2 [NCGC00250412-19] | -167
7 | Cc1cnc(Nc2cccc(CN3CCOCC3)c2)nc1Nc1cccc(S(=O)(=O)NC(C)(C)C)c1 + Cc1sc2c(c1C)C(c1ccc(Cl)cc1)=N[C@@H](CC(=O)OC(C)(C)C)c1nnc(C)n1-2 [NCGC00250412-19] | 108
8 | CC(C)(O)c1cc2nc(-c3cnc(N)nc3)nc(N3CCOCC3)c2s1 + Cc1sc2c(c1C)C(c1ccc(Cl)cc1)=N[C@@H](CC(=O)OC(C)(C)C)c1nnc(C)n1-2 [NCGC00250412-19] | -253
9 | COc1cc2ncnc(Nc3cc(Br)c(O)c(Br)c3)c2cc1OC + Cc1sc2c(c1C)C(c1ccc(Cl)cc1)=N[C@@H](CC(=O)OC(C)(C)C)c1nnc(C)n1-2 [NCGC00250412-19] | -207
10 | Cn1cc(C2=C(c3c4n(c5ccccc35)CCC(CN)C4)C(=O)NC2=O)c2ccccc21 (configuration not stated) + Cc1sc2c(c1C)C(c1ccc(Cl)cc1)=N[C@@H](CC(=O)OC(C)(C)C)c1nnc(C)n1-2 [NCGC00250412-19] | -42.8
11 | COc1cc(OC)c(NC(=O)Nc2cc(C)on2)cc1Cl + Cc1sc2c(c1C)C(c1ccc(Cl)cc1)=N[C@@H](CC(=O)OC(C)(C)C)c1nnc(C)n1-2 [NCGC00250412-19] | -142
12 | CNC(=O)c1c(-c2ccc(F)cc2)oc2cc(N(CCO)S(C)(=O)=O)c(C3CC3)cc12 + Cc1sc2c(c1C)C(c1ccc(Cl)cc1)=N[C@@H](CC(=O)OC(C)(C)C)c1nnc(C)n1-2 [NCGC00250412-19] | -113
13 | CO[C@H]1[C@H](O)[C@@H](O)[C@H](n2c3c(Cl)cccc3c3c4c(c5c6cccc(Cl)c6[nH]c5c32)C(=O)NC4=O)O[C@@H]1CO + Cc1sc2c(c1C)C(c1ccc(Cl)cc1)=N[C@@H](CC(=O)OC(C)(C)C)c1nnc(C)n1-2 [NCGC00250412-19] | -234
14 | O=C(Nc1cccc(Nc2ncc(Br)c(NCCc3cnc[nH]3)n2)c1)N1CCCC1 + Cc1sc2c(c1C)C(c1ccc(Cl)cc1)=N[C@@H](CC(=O)OC(C)(C)C)c1nnc(C)n1-2 [NCGC00250412-19] | -166
15 | CCC(=O)N[C@H]1CC[C@H](C(=O)N(C)c2ccc(-c3nc4ccccc4o3)cc2)C1 + Cc1sc2c(c1C)C(c1ccc(Cl)cc1)=N[C@@H](CC(=O)OC(C)(C)C)c1nnc(C)n1-2 [NCGC00250412-19] | -57
16 | CC(C)(C)OC(=O)Nc1ccc(-c2cc(C(=O)NCCCCCCC(=O)NO)no2)cc1 + Cc1sc2c(c1C)C(c1ccc(Cl)cc1)=N[C@@H](CC(=O)OC(C)(C)C)c1nnc(C)n1-2 [NCGC00250412-19] | -161
17 | COC[C@H]1OC(=O)c2coc3c2[C@@]1(C)C1=C(C3=O)[C@@H]2CCC(=O)[C@@]2(C)C[C@H]1OC(C)=O + Cc1sc2c(c1C)C(c1ccc(Cl)cc1)=N[C@@H](CC(=O)OC(C)(C)C)c1nnc(C)n1-2 [NCGC00250412-19] | -484
18 | Clc1cccc(-n2nnnc2NCc2ccccc2Oc2ccccn2)c1Cl + Cc1sc2c(c1C)C(c1ccc(Cl)cc1)=N[C@@H](CC(=O)OC(C)(C)C)c1nnc(C)n1-2 [NCGC00250412-19] | -103
19 | Cc1nc(Nc2n[nH]c3c2CN(C(=O)N[C@H](CN(C)C)c2ccccc2)C3(C)C)c2sccc2n1 + Cc1sc2c(c1C)C(c1ccc(Cl)cc1)=N[C@@H](CC(=O)OC(C)(C)C)c1nnc(C)n1-2 [NCGC00250412-19] | -503

Row | Structure (SMILES) | excess over highest single agent
20 | C[C@@H](N)c1ccc(C(=O)Nc2ccnc3[nH]ccc23)cc1 + Cc1sc2c(c1C)C(c1ccc(Cl)cc1)=N[C@@H](CC(=O)OC(C)(C)C)c1nnc(C)n1-2 [NCGC00250412-19] | 125
21 | O=C(O)C(O)Cc1ccc(O)c(O)c1 (configuration not stated) + Cc1sc2c(c1C)C(c1ccc(Cl)cc1)=N[C@@H](CC(=O)OC(C)(C)C)c1nnc(C)n1-2 [NCGC00250412-19] | -9.7
22 | CN1CCN(Cc2ccc(NC(=O)Nc3ccc(Oc4cc(NC(=O)C5CC5)ncn4)cc3)cc2C(F)(F)F)CC1 + Cc1sc2c(c1C)C(c1ccc(Cl)cc1)=N[C@@H](CC(=O)OC(C)(C)C)c1nnc(C)n1-2 [NCGC00250412-19] | -34.2
23 | Cc1c(CN2CCN(S(C)(=O)=O)CC2)sc2c(N3CCOCC3)nc(-c3cnc(N)nc3)nc12 + Cc1sc2c(c1C)C(c1ccc(Cl)cc1)=N[C@@H](CC(=O)OC(C)(C)C)c1nnc(C)n1-2 [NCGC00250412-19] | -334
24 | COC1=C(OC)C(=O)C(C/C=C(\C)CC/C=C(\C)CC/C=C(\C)CC/C=C(\C)CC/C=C(\C)CC/C=C(\C)CC/C=C(\C)CC/C=C(\C)CC/C=C(\C)CCC=C(C)C)=C(C)C1=O + Cc1sc2c(c1C)C(c1ccc(Cl)cc1)=N[C@@H](CC(=O)OC(C)(C)C)c1nnc(C)n1-2 [NCGC00250412-19] | -97.2
25 | CN(CC(=O)N(Cc1ccc(C2CCCCC2)cc1)c1ccc(C(=O)O)c(O)c1)S(=O)(=O)c1c(F)c(F)c(F)c(F)c1F + Cc1sc2c(c1C)C(c1ccc(Cl)cc1)=N[C@@H](CC(=O)OC(C)(C)C)c1nnc(C)n1-2 [NCGC00250412-19] | -91.4
26 | CCNC(=O)c1noc(-c2cc(C(C)C)c(O)cc2O)c1-c1ccc(CN2CCOCC2)cc1 + Cc1sc2c(c1C)C(c1ccc(Cl)cc1)=N[C@@H](CC(=O)OC(C)(C)C)c1nnc(C)n1-2 [NCGC00250412-19] | -382
27 | O=C(N[C@@H](COc1ccc2[nH]c(=O)[nH]c2c1)c1ccccc1)c1cccn(Cc2ccc(F)c(F)c2)c1=O + Cc1sc2c(c1C)C(c1ccc(Cl)cc1)=N[C@@H](CC(=O)OC(C)(C)C)c1nnc(C)n1-2 [NCGC00250412-19] | -158
28 | CC(=O)Nc1sc2c(c1-c1nc3ccccc3s1)CNC2 + Cc1sc2c(c1C)C(c1ccc(Cl)cc1)=N[C@@H](CC(=O)OC(C)(C)C)c1nnc(C)n1-2 [NCGC00250412-19] | 354
29 | N#CN=C(NCCCCCCOc1ccc(Cl)cc1)Nc1ccncc1 + Cc1sc2c(c1C)C(c1ccc(Cl)cc1)=N[C@@H](CC(=O)OC(C)(C)C)c1nnc(C)n1-2 [NCGC00250412-19] | -32.9
30 | Cc1ccc(-c2ncn(-c3ccc(Nc4nccc(-c5cccc(N6CCOCC6)c5)n4)cc3)n2)cn1 + Cc1sc2c(c1C)C(c1ccc(Cl)cc1)=N[C@@H](CC(=O)OC(C)(C)C)c1nnc(C)n1-2 [NCGC00250412-19] | -78.7
31 | C[C@H](Cc1ccc(O)c(O)c1)[C@@H](C)Cc1ccc(O)c(O)c1 + Cc1sc2c(c1C)C(c1ccc(Cl)cc1)=N[C@@H](CC(=O)OC(C)(C)C)c1nnc(C)n1-2 [NCGC00250412-19] | -373
32 | O=C(O)[C@H]1O[C@@H](Oc2cc3oc(-c4ccccc4)cc(=O)c3c(O)c2O)[C@H](O)[C@@H](O)[C@@H]1O + Cc1sc2c(c1C)C(c1ccc(Cl)cc1)=N[C@@H](CC(=O)OC(C)(C)C)c1nnc(C)n1-2 [NCGC00250412-19] | -92.6
33 | NC(=O)Nc1cc(-c2ccc(CN3CCOCC3)cc2)sc1C(N)=O + Cc1sc2c(c1C)C(c1ccc(Cl)cc1)=N[C@@H](CC(=O)OC(C)(C)C)c1nnc(C)n1-2 [NCGC00250412-19] | -229
34 | CC(C)c1cc(C(=O)N2Cc3ccc(CN4CCN(C)CC4)cc3C2)c(O)cc1O + Cc1sc2c(c1C)C(c1ccc(Cl)cc1)=N[C@@H](CC(=O)OC(C)(C)C)c1nnc(C)n1-2 [NCGC00250412-19] | -247
35 | N[C@@H](Cc1ccc(O)c(O)c1)C(=O)O + Cc1sc2c(c1C)C(c1ccc(Cl)cc1)=N[C@@H](CC(=O)OC(C)(C)C)c1nnc(C)n1-2 [NCGC00250412-19] | 57.6
36 | COCC1OC(=O)c2coc3c2C1(C)C1=C(C3=O)C2CCC(O)C2(C)CC1OC(C)=O (configuration not stated) + Cc1sc2c(c1C)C(c1ccc(Cl)cc1)=N[C@@H](CC(=O)OC(C)(C)C)c1nnc(C)n1-2 [NCGC00250412-19] | -423
37 | Cc1c(CN2CCN(C(=O)[C@H](C)O)CC2)sc2c(N3CCOCC3)nc(-c3cnc(N)nc3)nc12 + Cc1sc2c(c1C)C(c1ccc(Cl)cc1)=N[C@@H](CC(=O)OC(C)(C)C)c1nnc(C)n1-2 [NCGC00250412-19] | -434
